Laboratory results taken from PubChem BioAssay AID1159580 (chemical genetic matrix, 2015).
Several values for one entry are separate records, joined by “and”; a condition that tells them apart may be missing. Equal entries are not always repeated. Out of some 5,500 compounds screened, about 2,000 (36%) were called active. Another 18% or so got no clear call; they are omitted. Rule as the data show it: active = normalized growth mostly below about 0.91 (no sharp cut-off); inconclusive = no clear call, values can overlap the other calls; inactive = mostly above about 0.92. Some of the results follow.

Assay: chemical genetic growth profiling, strain panel (AID 1159580);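 also: tested at 20 µM; growth read once vehicle control cultures reached saturation at 30 °C; 1 = growth at the plate median or of vehicle wells; lower values mean less growth of the strain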
Conditions: S. cerevisiae deletion strains, growth OD

Measured: normalized growth

COC(C)(C)CCC[C@H](C)C/C=C/C(C)=C/C(=O)OC(C)C
inactive: locus YAL013W, strain DEP1, active compounds read low 0.998 | locus YAL021C, strain ccr4, active compounds read low 1.03 | locus YAL026C, strain drs2, active compounds read low 1.01 | locus YAL030W, strain snc1, active compounds read low 1.03 | locus YBL061C, strain skt5, active compounds read low 1.02 | locus YBR009C, strain hhf1, active compounds read low 1.01 | locus YBR021W, strain FUR4, active compounds read low 0.985 | locus YBR023C, strain chs3, active compounds read low 1.02 | locus YBR171W, strain sec66, active compounds read low 1.02 | locus YBR229C, strain ROT2, active compounds read low 1 | locus YBR231C, strain swc5, active compounds read low 1 | locus YBR279W, strain paf1, active compounds read low 1 | locus YCL011C, strain gbp2, active compounds read low 1.02 | locus YCL016C, strain dcc1, active compounds read low 1.01 | locus YCL029C, strain bik1, active compounds read low 1.05 | locus YCL061C, strain MRC1, active compounds read low 1.02 | locus YCL069W, strain vba3, active compounds read low 1.03 | locus YCR088W, strain abp1, active compounds read low 1.02 | locus YDL005C, strain med2, active compounds read low 1 | locus YDL035C, strain GPR1, active compounds read low 1 | locus YDL040C, strain nat1, active compounds read low 1 | locus YDL074C, strain BRE1, active compounds read low 0.998 | locus YDL101C, strain DUN1, active compounds read low 1.01 | locus YDL134C, strain PPH21, active compounds read low 1.01 | locus YDL185W, strain tfp1, active compounds read low 1.01 | locus YDL192W, strain arf1, active compounds read low 1.03 | locus YDR001C, strain nth1, active compounds read low 1.02 | locus YDR069C, strain doa4, active compounds read low 1.01 | locus YDR101C, strain arx1, active compounds read low 1.02 | locus YDR137W, strain rgp1, active compounds read low 1.09 | locus YDR150W, strain NUM1, active compounds read low 0.994 | locus YDR159W, strain sac3, active compounds read low 1.03 | locus YDR162C, strain NBP2, active compounds read low 1 | locus YDR195W, strain ref2 0.99 | locus YDR297W, strain sur2, active compounds read low 1.02 | locus YDR318W, strain mcm21, active compounds read low 1.03 | locus YDR334W, strain swr1, active compounds read low 1.02 | locus YDR335W, strain msn5, active compounds read low 1.03 | locus YDR388W, active compounds read low 1.02 | locus YDR392W, strain spt3, active compounds read low 1.05 | locus YDR502C, strain sam2, active compounds read low 1.03 | locus YEL003W, strain gim4, active compounds read low 1.01 | locus YEL037C, strain rad23, active compounds read low 1.01 | locus YEL061C, strain CIN8 (second series), active compounds read low 1.02 | locus YEL061C, strain CIN8, active compounds read low 0.999 | locus YER015W, strain faa2, active compounds read low 1.01 | locus YER016W, strain bim1, active compounds read low 1.02 | locus YER110C, active compounds read low 1.03 | locus YER111C, strain swi4, active compounds read low 1.01 | locus YER155C, strain BEM2 (second series), active compounds read low 1.01 | locus YER155C, strain BEM2, active compounds read low 0.99 | locus YER167W, strain BCK2, active compounds read low 1.01 | locus YFR010W, strain ubp6, active compounds read low 1 | locus YGL078C, strain dbp3, active compounds read low 1.02 | locus YGL086W, strain mad1, active compounds read low 1 | locus YGL167C, strain pmr1, active compounds read low 1.02 | locus YGL173C, strain kem1, active compounds read low 1.02 | locus YGL227W, strain vid30, active compounds read low 1.05 | locus YGL240W, strain doc1, active compounds read low 1.03 | locus YGL248W, strain PDE1, active compounds read low 1.01 | locus YGL253W, strain hxk2, active compounds read low 1 | locus YGR078C, strain PAC10, active compounds read low 1.01 | locus YGR135W, strain pre9, active compounds read low 1.04 | locus YGR229C, strain SMI1, active compounds read low 1.03 | locus YGR252W, strain gcn5, active compounds read low 1.06 | locus YHR013C, strain ard1, active compounds read low 1.03 | locus YHR027C, strain rpn1, active compounds read low 1 | locus YHR030C, strain SLT2, active compounds read low 1 and 0.961 | locus YHR079C, strain IRE1 (second series), active compounds read low 1.01 | locus YHR079C, strain IRE1, active compounds read low 0.942 | locus YHR094C, strain hxt1, active compounds read low 1.01 | locus YHR129C, strain ARP1, active compounds read low 0.998 | locus YHR142W, strain chs7, active compounds read low 0.979 | locus YHR200W, strain rpn10, active compounds read low 1.02 | locus YIL066C, strain RNR3, active compounds read low 1.01 | locus YIL073C, strain SPO22, active compounds read low 1.08 | locus YIL125W, strain kgd1, active compounds read low 1.01 | locus YIR030C, strain dcg1, active compounds read low 1.03 | locus YJL092W, strain hpr5, active compounds read low 1.03 | locus YJL095W, strain BCK1 (second series), active compounds read low 1.02 | locus YJL095W, strain BCK1, active compounds read low 1.03 and 0.955 | locus YJL115W, strain asf1, active compounds read low 1.02 | locus YJL129C, strain trk1, active compounds read low 0.942 | locus YJL134W, strain LCB3, active compounds read low 1 | locus YJL154C, strain vps35, active compounds read low 1.01 | locus YJL164C, strain tpk1, active compounds read low 1 | locus YJL166W, strain qcr8, active compounds read low 1.02 | locus YJL168C, strain set2, active compounds read low 1.02 | locus YJL187C, strain SWE1 (second series), active compounds read low 1.02 | locus YJR043C, strain POL32, active compounds read low 1.01 | locus YJR066W, strain TOR1, active compounds read low 0.892
